Results from PubChem BioAssay AID1117267 (The Scripps Research Institute Molecular Screening Center, 2014).
In all, about 92,000 compounds went through this assay and about 1,200 (1.3%) were called active. This excerpt belongs to a sample that is enriched for actives. Unmarked numbers belong to inactive results.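 How the source made its calls: active means activation above the mean of all tested compounds plus 3 SD (cut at about 9.5% in these data); inactive means the rest.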

assay: TTR transcription activators in neuroblastoma reporter cells, primary screen, cell-based, luminescence, SH-SY5Y, TTR promoter Gaussia luciferase (AID 1117267); conditions: at 16.7 µM, active compounds read high, 100% = recombinant luciferase protein wells;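 further: cells exposed to compounds for one day before reading; 0% = median of all test compound wells on the plate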

In order of falling activation:
1. Cc1ccc(NC(=O)CC(=O)Nc2ccc(C)cc2)cc1  5.18%
2. CC1=C(C(=O)N2CCOCC2)CC(CC(=O)NCc2cccc3ccccc23)C(=O)N1CCC1=CCCCC1 (stereo not drawn)  3.82%
3. COCCNC(=O)C1CCN(C(=O)C2CC(=O)N(c3ccc(C)cc3)C2)CC1 (stereo not drawn)  3.12%
4. CCC(O)C1CCN(Cc2cn(-c3ccc(OC)cc3)nc2-c2cccc(F)c2)CC1 (stereo not drawn)  2.63%
5. CCOc1ccc(CCN2C(=O)C(=O)N([C@@H](Cc3ccc(O)cc3)CN3CCC[C@H]3CN3C(=O)C(=O)NC[C@@H]3CC(C)C)C[C@@H]2Cc2ccccc2)cc1  2.35%
6. Cc1ccc(NC(=O)CN(C)Cc2ccc(F)cc2)c([N+](=O)[O-])c1  2.25%
7. CC(C(=O)N(C)CC(=O)Nc1ccccc1C(F)(F)F)N1C(=O)c2ccccc2C1=O (stereo not drawn)  2.02%
8. N#CCc1c[nH]c2ccc([N+](=O)[O-])cc12  1.86%
9. CCCCCc1ccc(-c2ccc(OCC)cc2)nc1  1.61%
10. CC(=O)c1ccc2c(c1)OCCOCCOc1ccc(C(C)=O)cc1OCCOCCO2  1.09%
11. COc1ccccc1CC(=O)Nc1ccc(S(=O)(=O)N2CCCC2)cc1  1%
12. CC(=O)NC1(c2ccc(F)cc2)CCN(C(=O)c2c(F)cccc2F)CC1  0.91%
13. Cc1cccc(NC(=O)c2cccc(C(F)(F)F)c2)c1  0.86%
14. Cc1ccc(NC(=S)NCc2ccccc2Cl)c(C)c1  0.72%
15. COc1ccccc1/C=N/Nc1nc(C)c(C(C)=O)s1  0.48%
16. COc1ccc(Cn2cc(COC(=O)N(C)Cc3ccccc3)nn2)cc1  0.33%
17. CCOCCn1c(-c2ccccc2)nc2ccccc21  0.16%
18. O=S(=O)(NCCc1ccccc1)c1ccccc1  0.09%
19. COc1ccccc1CNC(=O)C1CCN(S(=O)(=O)c2ccc3c(c2)OCCO3)CC1  0%
20. COc1ccc(CNc2nccs2)cc1  -0.05%
21. CC1CN(C(=S)Nc2ccc(Br)cc2Cl)CC(C)O1 (stereo not drawn)  -0.06%
22. COc1ccccc1N1CCN(c2nc(C)cc(=O)[nH]2)CC1  -0.14%
23. O=C1CC(c2ccc3c(c2)OCO3)N=C2N(CC3CC3)C/C(=C/c3ccccc3)N12 (stereo not drawn)  -0.26%
24. Cc1ccc(NC(=O)CN(C)C(=O)COC(=O)c2nccnc2N)cc1  -0.56%
25. COc1ccc(N(C)C(=O)C2CCN(S(=O)(=O)c3cccc4nsnc34)CC2)cc1  -0.63%
26. Cc1ccc(C(=O)COC(=O)CCCC(=O)NC2CCCCC2)cc1[N+](=O)[O-]  -0.69%
27. COc1ccccc1N1CCN(Cc2nnnn2CCc2ccccc2)CC1  -0.88%
28. CCN(CC)CCCN=C(N)N  -0.95%
29. O=C(NCc1cccc(C(F)(F)F)c1)c1cccc(S(=O)(=O)N2CCN(Cc3ccccc3)CC2)c1  -1.01%
30. Cc1ccn(CC(=O)N2N=C(C(F)F)CC2(O)C(F)F)n1 (stereo not drawn)  -1.11%
31. C/C(CC(=O)Nc1ccc(Cl)cc1)=N\NC(=O)C(=O)NCCO  -1.14%
32. CCN(C(=O)COC(=O)c1ccccc1O)c1cccc2ccccc12  -1.17%
33. CCCCN(CC)C(=O)C1CCCN(S(=O)(=O)c2cccc3nsnc23)C1 (stereo not drawn)  -1.18%
34. COc1ccc(-c2nn(-c3ccccc3)cc2/C=C\C(=O)N2CCOCC2)cc1[N+](=O)[O-]  -1.35%
35. O=C(NCc1ccc(Cl)cc1)C1CCN(S(=O)(=O)c2cccs2)CC1  -1.39%
36. CCOC(=O)c1c(C)c(C(=O)NCCc2ccc(S(N)(=O)=O)cc2)c(C)n1CC  -1.43%
37. O=C(NC1CCCC1)C1c2ccccc2OCC(=O)N1CC(F)(F)F (stereo not drawn)  -1.49%
38. COc1ccc(-n2ncc3c2CC(C)(C)CC3NC(=O)CCc2c(C)noc2C)cc1 (stereo not drawn)  -1.69%
39. COc1ccc(S(=O)(=O)Nc2ccc(S(=O)(=O)N3CCCCC3)cc2)cc1OC  -1.7%
40. CCc1ccccc1OCC(=O)Nc1ccc(C)c(S(=O)(=O)N2CCCCCC2)c1  -2%
41. CCOc1c(OC)cccc1C(=O)NCC1(c2ccccc2)CCCC1  -2%
42. CN(C)c1ccc(NC(=O)CN2C3CCCC2CC(NC(=O)c2ccccc2)C3)cc1 (stereo not drawn)  -2.32%
43. CCOc1cccc(NC(=O)C2CCCN(S(=O)(=O)c3ccc(OC)cc3)C2)c1 (stereo not drawn)  -2.33%
44. Cc1ccccc1CN1CCCCC(NC(=O)Nc2ccccc2F)C1=O (stereo not drawn)  -2.49%
45. CCOC(=O)c1c(C)oc2cc(Sc3ccccc3)c(O)c(O)c12  -2.74%
46. Cc1cccc(OCCCC(=O)Nc2ccc(S(=O)(=O)N3CCCC3)cc2)c1  -3.27%
47. COc1ccc(-c2ccc(Nc3ccc(S(=O)(=O)N4CCCC4)cc3)nn2)cc1OC  -5.27%

With CCOc1ccc(NC(=O)COc2ccc(S(=O)(=O)N3CCCC3)cc2)cc1 the activation was 11.4% (active).
In the case of CCOc1ccccc1NC(=O)COc1ccc(S(=O)(=O)N2CCCC2)cc1, the activation is reported as 15.6% (active).
In the case of C/C(CC(=O)Nc1ccc(N(C)C)cc1)=N\NC(=O)c1ccccc1F, the activation is reported as 15.4% (active).
For CCCCCc1ccc(-c2cn(Cc3ccc4ccccc4c3)nn2)cc1, the activation was 10.7% (active).
For COc1cc(C(C)=O)ccc1OC(C)C(=O)Nc1ccc(S(=O)(=O)N2CCCC2)cc1 (stereo not drawn), the activation was 10% (active).
In the case of CSCCC(NC(N)=O)C(=O)N(C)CC(=O)Nc1ccc(C)cc1 (stereo not drawn), the activation is reported as 22.6% (active).
With CCCCN(C)CCNC(=O)C1CCCN(S(=O)(=O)c2cccc3nsnc23)C1 (stereo not drawn) the activation was 14.2% (active).
For C=C1C(C(C)C)N(C)C2=NC(c3ccccc3)CC(=O)N12 (stereo not drawn), the activation was 11.5% (active).
With Cc1noc(C)c1S(=O)(=O)NCCc1ccc(S(N)(=O)=O)cc1 the activation was 13.7% (active).
With COc1ccccc1N1CCN(Cc2cc(OC)c3c(c2)OCO3)CC1 the activation was 16.9% (active).
For C[C@H](NC(=O)C1CCN(S(=O)(=O)c2ccccc2)CC1)C(=O)NCc1ccccc1, the activation was 10.2% (active).
